Hits are enriched below; roughly 3.6% of the tested compounds scored in any of these assays.
LGR2 antag = inhibitors of bursicon-induced Drosophila LGR2 receptor cAMP signaling | inhibition, % at 9.99 µM | AID 720647 | hit rate 0.35% among 380,000 | HEK293 LGR2, CRE-luciferase, bursicon-stimulated, 4 h;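 active = drop in luminescence signal, shown as inhibition above about 50% in the replicate tests, limit read from the data, passing the limit was not always enough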;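 also: agonist challenge used bursicon conditioned medium at about half maximal strength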
HSF1 activator = increases HSF-1 driven luciferase reporter signal; NIH3T3-HGL HSF-1 luciferase reporter, MG132, 8 h; 100% = twice DMSO control signal; activation, % at 9 µM; hit rate 1.7% among 300,000; AID 504408;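 active = mean replicate activation of at least 50% with a set share of replicates each reaching 50%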;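 also: 0% = median of the neutral control wells and 100% = twice that signal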
TROY signal inh = TROY signaling inhibition; AID 1347056; Q293 LMP1-TROYcd NF-kB luciferase reporter, 4 h; hit rate 0.98% among 360,000; inhibition, % at 10 µM;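 active = compounds whose plate-normalised and pattern-corrected inhibition of the luciferase reporter signal at the single screening dose is 50% or more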
TWEAK Fn14 block = blocks TWEAK-Fn14 interaction in a reporter cell assay; hit rate 2% among 360,000; TWEAK-stimulated Fn14 reporter cells, luciferase luminescence, 8 h; AID 1159606; inhibition, % at 10 µM; in the data active = inhibition above about 50%
EBV LMP1 NFkB = Epstein-Barr LMP1 NF-kappaB reporter inhibition. LMP1-induced NF-kappaB luciferase reporter cells, luminescence. inhibition, % at 12.5 µM. hit rate 0.69% among 350,000; in the data active = inhibition above about 41%;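 also: 0% = neutral control wells and 100% = reference inhibitor control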
HSF1 inhib = HSF1 inhibition | NIH3T3-HGL HSE-luciferase, MG132-induced, luminescence 8 h; stronger effect = lower value | activity change, negative = inhibition, % at 7.5 µM (by protocol) | hit rate 0.77% among 300,000;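 active = more than half of replicate wells show activity change below -50%, luminescence cut by over half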;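 also: luciferase reports HSF-1 transcriptional activity via heat shock element; 0% = median of DMSO wells and -100% = zero luminescence signal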
Numbers without * were called inactive; nt = no result shown.

SMILES | LGR2 antag | HSF1 activator | TROY signal inh | TWEAK Fn14 block | EBV LMP1 NFkB | HSF1 inhib
COc1cccc(C(C2C(=O)CC(C)(C)CC2=O)C2C(=O)CC(C)(C)CC2=O)c1 | 10.2 | -8.9 | 12.4 | 11.3 | -10.4 | 0.6
CCOC(=O)c1c(NC(=O)CSc2nc3cc(Cl)ccc3c(=O)n2Cc2ccco2)sc(C(=O)N(C)C)c1C | 19.7 | 145.5* | 4.9 | -6.4 | 7.7 | 117.0
CC(C)(C)[S@@](=O)N1Cc2cc(C(=O)N[C@@H]3CCN(Cc4ccccc4)C3)nc(-c3cccc(-c4ccncc4)c3)c2[C@H]1CCO | -7.3 | nt | nt | nt | nt | nt
Cc1cc(Cl)c2oc(C(=O)N3CCN(c4cccc(C)n4)CC3)c(C)c2c1 | -63.0 | 72.7* | 13.2 | -22.4 | -38.8 | 37.9
C[C@@H]1CN([C@H](C)CO)C(=O)c2cc(NS(=O)(=O)c3cn(C)cn3)ccc2O[C@@H]1CN(C)Cc1ccc2c(c1)OCO2 | 6.9 | nt | nt | nt | nt | nt
Cc1cc(C)c(OCCCn2ccnc2)c(C)c1 | 2.3 | -0.4 | 6.5 | 5.9 | 11.6 | -3.0
CCCC(=O)Nc1ccc2c(c1)C(=O)N(C)C[C@@H](OC)[C@H](C)CN(CC1CCOCC1)[C@H](C)CO2 | -0.5 | nt | nt | nt | nt | nt
COC(=O)c1cccc(-c2ccc(C(c3c(C)[nH][nH]c3=O)c3c(C)[nH][nH]c3=O)o2)c1 | -2.2 | 27.9 | 82.3* | 7.7 | 17.4 | 13.0
Cc1cc(C)nc(Nc2ccccc2Br)n1 | nt | 14.9 | -8.0 | -0.3 | -13.0 | 7.9
COc1ccc(-c2nc3cc(C)ccn3c2NCc2ccc3c(c2)OCO3)cc1 | -12.0 | 54.6* | -30.5 | -39.0 | -4.0 | 21.2
C[C@@H]1CN([C@H](C)CO)S(=O)(=O)c2ccc(C3=CCCCC3)cc2O[C@H]1CN(C)C(=O)c1ccccc1 | 14.6 | nt | nt | nt | nt | nt
O=C(Cc1ccccn1)N1CC(=O)N2[C@H](CO)[C@H](c3ccc(C#CC4CCCC4)cc3)[C@@H]2C1 | 16.4 | nt | nt | nt | nt | nt
O=c1c(Cl)c(NCCCO)cnn1-c1nc2ccccc2[nH]1 | nt | 63.2* | -10.4 | 49.9 | -43.5 | 53.7
COc1cc2oc(=O)cc(-c3ccc(-c4ccc(C)cc4)cc3)c2c(OC)c1OC | 5.3 | nt | 11.7 | 10.1 | 8.4 | nt
CCC(=O)NC(c1ccc(C)cc1)c1cc(Cl)c2cccnc2c1O (configuration not stated) | nt | nt | -17.9 | 29.1 | 43.0* | nt
C[C@H](CO)N1C[C@H](C)[C@@H](CN(C)C)OCCCC[C@H](C)Oc2ccc(NC(=O)CCC(F)(F)F)cc2C1=O | 22.2 | nt | nt | nt | nt | nt
CCn1cc(C(=O)NCc2cccc(F)c2)c(=O)c2cc(F)c(N3CCN(C(=O)c4ccco4)CC3)cc21 | nt | -11.7 | 41.9 | 51.8* | 12.8 | -6.3
COc1cc(Cl)cc(/C=C/c2ccc3ccccc3n2)c1OC(C)=O | -25.7 | 183.3* | 5.5 | 37.0 | -45.1 | 158.4
CC(=O)c1c(C(C)=O)c(C)n(NC(=O)c2ccncc2)c1C | nt | -17.2 | nt | 52.5* | -6.3 | -15.6
CCOC(=O)/C=C(\C)Sc1cc(=O)oc2ccccc12 | nt | -10.2 | 2.4 | 56.8* | 49.5* | -1.3
Cc1ccc(C(=O)C(C(=O)/C=C/c2ccccc2)=C2SCCCS2)cc1 | nt | 135.8* | -1.5 | 45.8 | -10.9 | 95.2
CCC(C)Sc1cc(-c2nc3cc(C)ccn3c2NC2CCCCC2)ccc1OC (configuration not stated) | -7.0 | nt | -22.8 | -5.2 | 7.5 | nt
C[C@@H]1CN([C@H](C)CO)C(=O)c2cc(NC(=O)Nc3ccc(C(F)(F)F)cc3)ccc2O[C@@H]1CN(C)S(C)(=O)=O | 6.3 | nt | nt | nt | nt | nt
Cc1noc(C)c1NC(=O)Nc1ccc2c(c1)C(=O)N([C@@H](C)CO)C[C@H](C)[C@@H](CN(C)S(=O)(=O)c1ccc(F)cc1)OCCCC[C@H](C)O2 | -13.2 | nt | nt | nt | nt | nt
Cn1c(NC(=S)Nc2ccccc2)nc2ccccc21 | 27.4 | 77.4* | -22.7 | 12.7 | -7.8 | 39.8
SMILES | LGR2 antag | HSF1 activator | TROY signal inh | TWEAK Fn14 block | EBV LMP1 NFkB | HSF1 inhib
Cc1noc(C)c1NC(=O)N1C[C@@H](O)COC[C@H]2O[C@@H](CC(=O)NCC3CCCCC3)CC[C@@H]21 | -18.8 | nt | nt | nt | nt | nt
Cn1cccc1C(=O)Nc1nc(-c2ccccn2)cs1 | nt | 28.8 | -77.2 | 6.7 | 41.9* | 31.6
Cc1ccccc1NC(=O)CSc1nnc(-c2ccccc2)n1-c1ccccc1 | nt | 10.7 | 55.7* | -9.6 | 0.3 | -4.0
CCCc1cn(CC[C@@H]2CC[C@H](NS(=O)(=O)c3ccccc3Cl)[C@@H](CO)O2)nn1 | -2.2 | nt | nt | nt | nt | nt
Oc1ccccc1C=NN=Cc1c(O)ccc2ccccc12 | nt | -29.1 | -65.9 | -7.8 | 92.9* | -29.1
O=c1[nH]c2c(s1)C(c1ccccc1)C1C3CCC(C3)C1S2 (configuration not stated) | nt | -5.0 | 17.4 | 11.3 | -1.0 | 0.0
CCOC(=O)CCSc1nc(N2CCOCC2)c2c(c1C#N)CC(C)(C)OC2 | -4.1 | -8.5 | -13.7 | -25.2 | 63.3* | -5.2
Cc1ccc(/C=C/C(=O)NC2=NCCS2)cc1 | 72.3* | 12.3 | 28.8 | 51.5* | -11.4 | -2.1
CCN(CC)C(=O)C1CCCN(c2ccccc2[N+](=O)[O-])C1 (configuration not stated) | -10.6 | -5.7 | -12.2 | 6.4 | -1.7 | -7.0
CC(=O)N(C)C[C@@H]1Oc2cc(-c3ccccc3C)ccc2S(=O)(=O)N([C@H](C)CO)C[C@H]1C | -0.8 | nt | nt | nt | nt | nt
COc1ccc(-n2c(-c3ccccc3)c[n+]3c2CCC3)cc1 | 10.3 | -12.5 | -7.8 | 86.3* | 24.3 | -2.6
CCOC(=O)c1sc2nc(C)nc(NCc3ccccc3)c2c1C | -1.6 | 18.2 | 15.6 | -10.8 | 51.6* | 14.7
Cc1ccc(C(C)C)c(OCC(=O)c2c(O)c3ccccc3oc2=O)c1 | nt | 11.3 | 51.2* | 14.6 | 10.1 | -1.8
C/C(=N\N=C(/N)c1nonc1N)c1ccc2c(c1)OCO2 | nt | 100.8* | -40.4 | 0.0 | -11.1 | 53.1
Cc1ccc(C(=O)NCCSC(C)(C)C)cc1 | 3.5 | 45.3 | 16.2 | 52.5* | 17.0 | 22.6
C[C@@H]1CN([C@H](C)CO)C(=O)Cc2cc(N(C)C)ccc2O[C@@H]1CN(C)S(=O)(=O)c1ccc(Cl)cc1 | 0.7 | nt | nt | nt | nt | nt
CCCC(=O)Nc1ccc2c(c1)C(=O)N(C)[C@@H]1CC[C@@H](CC(=O)NCCc3ccccc3)O[C@H]1CO2 | -5.6 | nt | nt | nt | nt | nt
O=[N+]([O-])c1c(Nc2cccc(O)c2)cc(Cl)c2nonc12 | 8.5 | 163.8* | 88.2* | 64.3* | 56.0* | 163.3
CC(=O)Nc1ccc2[nH]c3ccccc3c2c1 | nt | 2.3 | -15.1 | -11.5 | 7.9 | -0.8
CO[C@@H]1CN(C)C(=O)c2ccc(NC(=O)Nc3ccccc3F)cc2OC[C@@H](C)N(C(=O)c2cnccn2)C[C@H]1C | 0.5 | nt | nt | nt | nt | nt
Cc1ccccc1C(=O)Oc1cccc(Nc2ncnc3ccccc23)c1 | nt | 6.2 | 51.0* | 53.0* | 5.2 | 5.9
